Reference: ChEMBL document CHEMBL3988442, “University of Dundee, Small-Polar-MMV Screening Library” (2021)
For some assays here: Entries with a potency or affinity are not part of this list.

Columns and labels:
Parameters in all cases: scale not given: direction of the effect not stated beside the values
[1] = target: Protein translocase subunit SecA (Escherichia coli (strain K12)) (UniProt P10408); assay: Assay to Identify E. coli SecA ATPase Inhibitors; assay type: functional; details: 30 µM
[2] = target: T1, Ubiquitin-activating enzyme e1, putative (Leishmania donovani (strain BPK282A1)) (UniProt E9BSI1); assay: Leishmania donovani Ubiquitin Activating Enzyme (LdE1); assay type: functional; details: 30 µM
T1 sequence (whole entry): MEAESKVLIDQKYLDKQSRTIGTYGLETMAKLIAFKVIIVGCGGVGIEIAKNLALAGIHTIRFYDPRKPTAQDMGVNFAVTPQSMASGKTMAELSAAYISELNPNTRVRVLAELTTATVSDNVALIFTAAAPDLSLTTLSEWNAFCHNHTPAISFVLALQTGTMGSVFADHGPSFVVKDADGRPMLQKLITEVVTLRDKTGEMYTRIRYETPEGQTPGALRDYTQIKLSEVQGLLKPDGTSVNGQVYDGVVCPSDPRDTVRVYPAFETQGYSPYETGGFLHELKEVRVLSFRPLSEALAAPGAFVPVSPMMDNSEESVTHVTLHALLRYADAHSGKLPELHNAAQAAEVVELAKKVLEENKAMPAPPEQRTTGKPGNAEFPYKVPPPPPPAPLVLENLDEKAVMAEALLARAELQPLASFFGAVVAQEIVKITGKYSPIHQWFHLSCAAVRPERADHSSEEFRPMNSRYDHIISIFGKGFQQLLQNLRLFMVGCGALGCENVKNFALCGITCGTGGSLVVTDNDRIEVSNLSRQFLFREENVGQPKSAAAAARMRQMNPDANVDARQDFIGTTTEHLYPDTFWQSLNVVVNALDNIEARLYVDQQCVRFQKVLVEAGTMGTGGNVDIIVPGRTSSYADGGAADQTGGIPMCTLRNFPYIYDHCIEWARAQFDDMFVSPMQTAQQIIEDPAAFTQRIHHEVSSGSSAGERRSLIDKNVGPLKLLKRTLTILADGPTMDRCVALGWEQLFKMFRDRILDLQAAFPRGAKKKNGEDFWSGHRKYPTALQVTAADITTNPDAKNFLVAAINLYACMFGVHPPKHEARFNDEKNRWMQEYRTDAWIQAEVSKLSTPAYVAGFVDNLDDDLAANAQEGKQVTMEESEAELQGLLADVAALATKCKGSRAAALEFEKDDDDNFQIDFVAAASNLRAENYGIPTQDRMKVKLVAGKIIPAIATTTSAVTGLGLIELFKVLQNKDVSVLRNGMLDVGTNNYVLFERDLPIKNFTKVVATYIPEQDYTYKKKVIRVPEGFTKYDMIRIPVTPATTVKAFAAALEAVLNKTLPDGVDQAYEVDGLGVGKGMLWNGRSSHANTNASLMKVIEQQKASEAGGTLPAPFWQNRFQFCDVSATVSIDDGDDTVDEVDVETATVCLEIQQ

[3] = target: AMP-activated protein kinase, AMPK (Homo sapiens) (UniProt P54646+O43741+P54619+Q9UGJ0+Q9Y478+Q13131+Q9UGI9); assay: AMP-dependent Kinase enzyme assay. An in vitro enzyme assay that detects ADP turnover that is directly proportional to AMPK activity. This uses naive AMPK that is activated during the assay with MK-8722; assay type: functional; details: 30 µM
[4] = target: Sialic acid-binding Ig-like lectin 9 (Homo sapiens) (UniProt Q9Y336); assay: Hs-Siglec9 ALPHAscreen SOP 20170721; details: 10 µM
Chain of Sialic acid-binding Ig-like lectin 9 (Homo sapiens) (Q9Y336 whole entry): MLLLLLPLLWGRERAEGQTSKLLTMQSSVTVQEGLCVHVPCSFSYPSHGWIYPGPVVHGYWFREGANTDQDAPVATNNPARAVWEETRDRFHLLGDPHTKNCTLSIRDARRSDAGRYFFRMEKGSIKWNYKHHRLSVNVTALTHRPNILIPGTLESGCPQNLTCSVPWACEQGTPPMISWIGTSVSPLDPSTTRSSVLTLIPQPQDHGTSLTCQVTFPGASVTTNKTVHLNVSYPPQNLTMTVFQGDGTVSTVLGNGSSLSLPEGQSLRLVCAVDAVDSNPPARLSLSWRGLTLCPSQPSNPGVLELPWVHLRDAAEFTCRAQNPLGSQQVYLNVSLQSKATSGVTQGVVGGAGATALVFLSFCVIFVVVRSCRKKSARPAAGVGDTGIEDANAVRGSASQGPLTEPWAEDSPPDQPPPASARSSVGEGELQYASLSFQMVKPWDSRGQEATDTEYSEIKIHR

[5] = tested on: Trypanosoma cruzi; assay: Trypanosoma cruzi phosphomannomutase and mannose-1-phosphate guanylyltransferase assay; assay type: functional; details: 10 µM
[6] = target: T2, Arginase-2, mitochondrial (Homo sapiens) (UniProt P78540); assay: in vitro enzyme assay to detect the production of urea directly proportional to the activity of Arginase II; assay type: functional; details: 33.3 µM; also: in the data most compounds retested in dose-response had high values
T2 sequence (whole entry): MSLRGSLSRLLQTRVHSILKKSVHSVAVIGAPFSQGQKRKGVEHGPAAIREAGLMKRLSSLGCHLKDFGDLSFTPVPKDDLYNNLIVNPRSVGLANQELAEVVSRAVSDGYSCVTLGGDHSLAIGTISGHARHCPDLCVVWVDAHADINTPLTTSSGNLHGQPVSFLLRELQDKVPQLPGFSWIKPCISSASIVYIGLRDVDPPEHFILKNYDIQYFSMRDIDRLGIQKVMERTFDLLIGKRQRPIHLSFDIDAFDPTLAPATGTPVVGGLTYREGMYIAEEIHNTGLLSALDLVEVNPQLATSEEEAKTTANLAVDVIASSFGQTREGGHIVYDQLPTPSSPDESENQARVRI

[7] = target: T3, Proteasome subunit beta (Trypanosoma cruzi) (UniProt O96673); assay: Trypanosoma cruzi proteasome chymotrypsin-like activity (TcProtChymo) assay.; also: in the data most compounds retested in dose-response had high values; assay type: functional; details: 9.37 µM
T3 sequence (whole entry): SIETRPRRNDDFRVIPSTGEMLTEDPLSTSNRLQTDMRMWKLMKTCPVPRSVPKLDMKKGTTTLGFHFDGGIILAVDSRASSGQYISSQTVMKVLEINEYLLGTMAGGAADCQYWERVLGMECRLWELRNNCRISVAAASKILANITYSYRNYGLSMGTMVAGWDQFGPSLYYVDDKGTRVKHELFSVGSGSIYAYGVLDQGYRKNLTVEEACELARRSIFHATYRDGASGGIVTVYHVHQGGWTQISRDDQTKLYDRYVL

[8] = species: Homo sapiens; assay: To identify inhibition of the IFN signalling (Jak-Stat) pathway via expression of an eGFP reporter gene under the control of an IFN-stimulated response element (ISRE) containing MxA promoter.; assay type: functional; details: 30 µM
[9] = target: T4, Tyrosyl-tRNA synthetase, putative (Trypanosoma cruzi (strain CL Brener)) (UniProt Q4DSP6); assay: Trypanosoma cruzi tyrosyl tRNA synthetase (TcYRS) _High Tyrosine SOP; assay type: functional; details: 30 µM; also: in the data most compounds retested in dose-response had high values
T4 sequence (whole entry): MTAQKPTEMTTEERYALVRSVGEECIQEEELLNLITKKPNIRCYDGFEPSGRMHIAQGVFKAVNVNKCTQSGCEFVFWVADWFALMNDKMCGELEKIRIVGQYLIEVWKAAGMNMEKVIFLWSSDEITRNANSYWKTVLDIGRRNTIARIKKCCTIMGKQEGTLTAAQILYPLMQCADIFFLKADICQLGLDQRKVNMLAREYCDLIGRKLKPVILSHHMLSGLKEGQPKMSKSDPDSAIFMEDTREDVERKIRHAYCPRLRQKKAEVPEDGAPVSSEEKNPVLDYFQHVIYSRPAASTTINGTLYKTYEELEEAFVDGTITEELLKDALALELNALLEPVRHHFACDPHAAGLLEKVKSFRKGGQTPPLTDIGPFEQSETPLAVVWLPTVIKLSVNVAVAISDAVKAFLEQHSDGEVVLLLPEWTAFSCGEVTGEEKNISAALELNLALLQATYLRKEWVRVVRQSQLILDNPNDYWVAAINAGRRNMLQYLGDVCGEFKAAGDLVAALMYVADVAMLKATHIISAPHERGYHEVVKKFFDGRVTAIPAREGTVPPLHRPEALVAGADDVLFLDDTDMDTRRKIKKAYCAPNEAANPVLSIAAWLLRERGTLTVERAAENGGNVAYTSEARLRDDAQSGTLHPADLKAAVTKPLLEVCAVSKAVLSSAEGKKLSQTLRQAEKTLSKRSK

[10] = target: T4, Tyrosyl-tRNA synthetase, putative (Trypanosoma cruzi (strain CL Brener)); assay: Trypanosoma cruzi tyrosyl tRNA synthetase (TcYRS) SOP; assay type: functional; details: 30 µM
[11] = target: Chromo domain-containing protein 1 (Saccharomyces cerevisiae (strain ATCC 204508 / S288c) (Baker's yeast)) (UniProt P32657); assay: ScCHD-1 Enzyme Inhibition Assay; assay type: functional; details: 30 µM; also: in the data most compounds retested in dose-response had high values
Chain of Chromo domain-containing protein 1 (Saccharomyces cerevisiae (strain ATCC 204508 / S288c) (Baker's yeast)) (P32657 whole entry, the tested form may be a part): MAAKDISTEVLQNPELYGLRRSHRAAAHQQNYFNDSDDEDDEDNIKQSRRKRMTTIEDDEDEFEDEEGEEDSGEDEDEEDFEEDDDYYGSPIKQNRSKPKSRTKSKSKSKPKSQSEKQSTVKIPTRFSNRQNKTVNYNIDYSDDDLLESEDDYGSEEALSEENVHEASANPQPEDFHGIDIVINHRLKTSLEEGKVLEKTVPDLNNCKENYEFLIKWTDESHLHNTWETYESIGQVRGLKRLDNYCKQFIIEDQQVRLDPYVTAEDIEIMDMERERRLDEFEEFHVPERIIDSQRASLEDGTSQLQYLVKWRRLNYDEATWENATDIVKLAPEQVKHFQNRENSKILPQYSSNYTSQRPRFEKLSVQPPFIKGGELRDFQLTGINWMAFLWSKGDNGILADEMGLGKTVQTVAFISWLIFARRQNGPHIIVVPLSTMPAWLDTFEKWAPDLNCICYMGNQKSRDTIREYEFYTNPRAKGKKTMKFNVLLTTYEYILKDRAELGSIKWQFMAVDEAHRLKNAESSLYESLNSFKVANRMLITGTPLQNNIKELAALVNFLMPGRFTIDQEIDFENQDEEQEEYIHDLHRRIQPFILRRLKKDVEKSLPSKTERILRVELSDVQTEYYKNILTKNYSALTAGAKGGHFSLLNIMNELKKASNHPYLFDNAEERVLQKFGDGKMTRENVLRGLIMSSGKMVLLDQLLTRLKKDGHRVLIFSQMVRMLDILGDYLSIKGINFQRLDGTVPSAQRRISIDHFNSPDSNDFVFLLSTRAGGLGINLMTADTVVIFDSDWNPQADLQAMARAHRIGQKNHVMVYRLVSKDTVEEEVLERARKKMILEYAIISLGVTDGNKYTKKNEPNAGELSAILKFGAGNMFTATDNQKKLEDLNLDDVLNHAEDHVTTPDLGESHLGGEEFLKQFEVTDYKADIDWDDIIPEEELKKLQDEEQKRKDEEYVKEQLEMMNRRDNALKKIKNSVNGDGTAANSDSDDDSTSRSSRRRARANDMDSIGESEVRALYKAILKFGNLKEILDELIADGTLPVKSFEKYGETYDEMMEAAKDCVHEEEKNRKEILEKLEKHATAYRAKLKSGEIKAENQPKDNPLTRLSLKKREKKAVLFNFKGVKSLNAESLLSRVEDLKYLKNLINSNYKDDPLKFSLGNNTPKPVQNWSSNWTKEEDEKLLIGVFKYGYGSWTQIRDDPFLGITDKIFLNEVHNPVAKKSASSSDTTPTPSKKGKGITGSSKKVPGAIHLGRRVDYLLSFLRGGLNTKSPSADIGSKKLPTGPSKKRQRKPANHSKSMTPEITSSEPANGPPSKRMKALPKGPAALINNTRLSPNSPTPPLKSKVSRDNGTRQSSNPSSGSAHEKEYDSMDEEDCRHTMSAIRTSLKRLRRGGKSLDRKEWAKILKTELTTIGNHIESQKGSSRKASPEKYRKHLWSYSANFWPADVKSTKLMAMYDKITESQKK

Chain of Protein translocase subunit SecA (Escherichia coli (strain K12)) (P10408 whole entry): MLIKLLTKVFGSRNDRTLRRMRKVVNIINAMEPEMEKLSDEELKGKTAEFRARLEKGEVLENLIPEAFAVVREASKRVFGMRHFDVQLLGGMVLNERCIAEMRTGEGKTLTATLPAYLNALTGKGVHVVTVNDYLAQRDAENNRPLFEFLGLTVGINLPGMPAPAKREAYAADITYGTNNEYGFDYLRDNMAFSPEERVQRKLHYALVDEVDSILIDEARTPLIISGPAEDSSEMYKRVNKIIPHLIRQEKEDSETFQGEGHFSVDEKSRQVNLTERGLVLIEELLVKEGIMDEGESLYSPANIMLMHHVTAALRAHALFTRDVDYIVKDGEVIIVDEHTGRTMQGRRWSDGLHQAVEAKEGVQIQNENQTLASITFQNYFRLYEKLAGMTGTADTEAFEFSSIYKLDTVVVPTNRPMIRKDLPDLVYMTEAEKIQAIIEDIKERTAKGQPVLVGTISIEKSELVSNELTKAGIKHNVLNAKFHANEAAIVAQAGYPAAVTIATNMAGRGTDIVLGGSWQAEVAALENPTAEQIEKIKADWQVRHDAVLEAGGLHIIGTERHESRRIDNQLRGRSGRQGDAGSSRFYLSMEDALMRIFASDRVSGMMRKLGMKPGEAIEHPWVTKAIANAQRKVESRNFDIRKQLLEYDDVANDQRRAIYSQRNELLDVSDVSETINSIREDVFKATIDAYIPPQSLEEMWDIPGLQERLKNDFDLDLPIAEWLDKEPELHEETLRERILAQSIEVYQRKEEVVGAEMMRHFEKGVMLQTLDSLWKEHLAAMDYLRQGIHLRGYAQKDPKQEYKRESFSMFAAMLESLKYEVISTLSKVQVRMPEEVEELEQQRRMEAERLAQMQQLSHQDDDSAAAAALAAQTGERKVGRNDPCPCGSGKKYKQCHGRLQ

Compound | Percent Effect [1] [%] | Percent Effect [2] [%] | Percent Effect [3] [%] | Percent Effect [4] [%] | Percent Effect [5] [%] | Percent Effect [6] [%] | Percent Effect [7] [%] | Percent Effect [8] [%] | Percent Effect [9] [%] | Percent Effect [10] [%] | Percent Effect [11] [%]
CCN(Cc1cccc(Cl)c1)Cn1nc(C)c2c(C)onc2c1=O | -8.55 | 8.11 | -4.63 | 2.84 | -3.68 | -0.802 | -0.18 | 14.3 | 1.48 | 1.24 | -6.67
CC(C)c1nn(C)c(Cl)c1CNCC(O)c1cccc(F)c1 (stereo unspecified) | -7.69 | 5.2 | -1.22 | -3.98 | 7.35 | -2.32 | 15.8 | 4.38 | 7.62 | 30.6 | -7
COC(=O)c1sccc1S(=O)(=O)N1CCC(Oc2ncccc2Cl)CC1 | -6.92 | -8.22 | 18.7 | 1.08 | 4.9 | -0.455 | 3.02 | 35.1 | -19.4 | -20 | -1.89
CN1CCOC(CNCc2nc(-c3ccccc3)cs2)C1 (stereo unspecified) | -3.28 | -12.7 | -8.45 | 1.64 | 5.95 | -1.9 | 1.39 | -25.8 | 1.48 | 1.27 | 4.02
CC(C)c1nccn1C1CCCN(C(=O)c2cccc3c2OCO3)C1 (stereo unspecified) | 1.99 | -46 | -3.6 | 9.39 | 2.55 | -5.61 | 2.16 | 9.02 | 2.46 | 11.1 | -2.9
O=C(NCCOc1ccc(F)c(F)c1)NCc1cccc(CO)c1 | -2.53 | 2.7 | 1.53 | 4.96 | 1.16 | -2.38 | 15.2 | 19.7 | -0.529 | 7.32 | -4.04
COCC(NC(=O)c1ccc[nH]1)c1cccc(C(F)(F)F)c1 (stereo unspecified) | -6.18 | 2.74 | -4.37 | 35.1 | 9.01 | 32.3 | 4.79 | 3.46 | 0 | 10 | -5.6
O=C(NCC1CCN(Cc2ccsc2)CC1)NC1CC1 | 1.05 | 7.79 | 2.27 | -0.902 | -5.62 | 14.8 | 17.2 | 10.3 | 2.12 | 6.41 | -5.17
COc1cc(C(=O)N(Cc2cnn(C)c2)C(C)C)ccc1OCC(N)=O | -7.3 | 18.4 | -10.1 | -6.52 | -5.32 | 0 | 10.4 | 9.36 | 0.493 | 6.17 | -2.3
Cc1ccsc1CNC(=O)NC1CCCc2c1cnn2CCO (stereo unspecified) | -6.41 | 2.67 | 2.26 | 2.19 | -1.27 | -3.12 | 13.4 | -12.2 | 6.01 | 18.5 | -4.15
CCOc1nc2cccnc2n(CC(=O)NCCOC)c1=O | -0.937 | 23.4 | 3.02 | -0.135 | 3.85 | -1.94 | 10.4 | 3.76 | 3.17 | 11.5 | -9.72
Cc1ccc(C(=O)N2CCCC2c2nnc3n2CCCCC3)o1 (stereo unspecified) | 0.332 | -1.39 | 7.46 | -3.27 | -2.23 | -11.9 | 6.84 | -2.88 | 2.1 | -5.13 | -1.81
CN(CCCNC(=O)N1CCCC1c1ccsc1)c1ccccn1 (stereo unspecified) | -0.565 | 28.6 | -13.6 | -0.894 | 1.5 | 3.92 | 12.5 | 25.5 | 9.71 | 19.5 | -10.5
CCn1ccnc1CN1CCC(CNC(=O)c2ccc(C)nc2)C1 (stereo unspecified) | -0.749 | 10.4 | 4.72 | 15.7 | 6.39 | -1.38 | 12 | 15.6 | 8.6 | 16.1 | -3.08
Cc1noc(C(C)N2CCN(CCC(=O)N3CCCCC3)CC2)n1 (stereo unspecified) | -2.79 | 10.5 | -2.48 | 3.61 | 4.19 | -16.6 | 9.68 | 21.2 | 3.19 | 15.6 | -5.47
Clc1ccccc1-c1nc(CNCCn2cccn2)cs1 | -1.85 | -15.8 | 2.49 | -0.874 | 9.02 | 0.383 | 10.9 | 13.7 | 9.31 | 17.1 | 14.2
